Experimental data published in PubChem BioAssay (Tox21).
Inconclusive results are not listed. Calls of active or inactive are those of the source. Unless noted, the call rests on the fitted dose curve; in most records, active means well fitted curve in the direction sought with a large enough effect in the repeat runs; inconclusive means weak or mixed curves; inactive means no such curve, though single readings can be large; an effect the other way counts as inactive or inconclusive.

How the values were obtained:
[1] = qHTS assay to identify small molecule agonists of H2AX (AID 1224845; active means well fitted activation curve with a large enough effect in the signal ratio in the repeat runs, not every such curve was filed as active; the % refers to the signal ratio)
Procedure, shortened: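 Wild-type CHO-K1 cells plated overnight, then exposed 3 hr at 37C to compounds at 15 concentrations (0.76% DMSO). Lysed, then HTRF anti-pH2AX(S139)-cryptate/anti-H2AX-d2 detection after 24 hr at room temperature; emissions 665 and 620 nm.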

[2] = qHTS assay to identify small molecule agonists of the hypoxia (HIF-1) signaling pathway (AID 1224846; active means well fitted activation curve with a large enough effect in the signal ratio in the repeat runs, not every such curve was filed as active; the % refers to the signal ratio)
Procedure, shortened: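 Reporter induction in HRE-bla ME-180 cells is taken as agonism: cells sit 5 hrs after plating, receive compounds or DMSO only, incubate 17 hrs at 37C under 5% CO2, and are loaded with CCF4-AM for beta-lactamase FRET measurement.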

[3] = qHTS assay to identify small molecule agonists of H2AX - cell viability counter screen (AID 1224847; calls by dose curve; further: top concentration of the series differs between compounds; nearly all actives have a fitted effect of over 30% in size)
Procedure, shortened: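 Wild-type CHO-K1 cells (10% FBS medium) were plated overnight at 37C, exposed to compounds at 15 concentrations for 3 hr at 37C (0.76% DMSO final), and viability was read as CellTiter-Glo luminescence after 30 min at room temperature.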

[4] = qHTS assay to identify small molecule antagonists of the estrogen related receptor (ERR) signaling pathway from Tox21 library (AID 1224848); further: nearly all actives have a fitted effect of over 50% in size
Procedure, shortened: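 Tox21 10K compounds in DMSO tested for ERR pathway antagonism in NTP's ERR cell line; 18 h, 37 C exposure; ONE-Glo luminescence.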

[5] = qHTS assay to identify small molecule agonists of the estrogen related receptor (ERR) signaling pathway from Tox21 library (AID 1224849; calls by dose curve; further: nearly all actives have a fitted effect of over 15% in size); conditions: ERR reporter cell line, ONE-Glo luciferase, 18 h; at 92.4 µM (top of the series) unless noted
Procedure, shortened: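 Tox21 compounds tested for ERR agonism in an NTP reporter cell line: 18 h treatment at 37 C, then ONE-Glo luminescence.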

[6] = qHTS RealTime-Glo MT Cell Viability Assay in HepG2 cells - 24 hour (AID 1224867); further: nearly all actives have a fitted effect of over 50% in size
Procedure, shortened: (§1)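 Luminescence read-out: viable HepG2 cells reduce a prosubstrate to a NanoLuc substrate, giving a signal proportional to live cell number. Reads taken at 0, 8, 16, 24, 32 and 40 h of compound exposure at 37 C.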

[7] = qHTS RealTime-Glo MT Cell Viability Assay in HEK293 cells - 32 hour (AID 1224868); further: top concentration of the series differs between compounds; nearly all actives have a fitted effect of over 50% in size
Procedure, shortened: (§2)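 Nonlytic real-time viability readout: viable cells convert prosubstrate to NanoLuc substrate, giving luminescence proportional to live cell number. HEK293, 600 cells/well, compound added after 5 h, continuous culture at 37 C.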

[8] = A CellTox Green Cytotoxicity Assay to monitor cytotoxicity in HEK293 cells - 0 hour (AID 1224869); further: nearly all actives have a fitted effect of over 50% in size
Procedure, shortened: (§3)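 Tox21 screen in HEK293: membrane-impermeant cyanine dye fluoresces on binding dead-cell DNA; compound pinned 5 h post-seeding, plates held at 37 C, signal read repeatedly through 40 h.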

[9] = A CellTox Green Cytotoxicity Assay to monitor cytotoxicity in HEK293 cells - 40 hour (AID 1224871); further: nearly all actives have a fitted effect of over 45% in size
Procedure, shortened: as §3

[10] = qHTS RealTime-Glo MT Cell Viability Assay in HEK293 cells - 16 hour (AID 1224872)
Procedure, shortened: as §2

[11] = qHTS RealTime-Glo MT Cell Viability Assay in HepG2 cells - 8 hour (AID 1224873); further: nearly all actives have a fitted effect of over 55% in size
Procedure, shortened: (§4)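 HepG2 cells mixed with RealTime-Glo MT reagents (NanoLuc plus cell-permeant prosubstrate) were seeded at 600 cells/well, incubated 5 h at 37 C/5% CO2, then pinned with compounds in DMSO; nonlytic luminescence tracked viability during 40 h treatment.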

[12] = qHTS RealTime-Glo MT Cell Viability Assay in HEK293 cells - 40 hour (AID 1224874); conditions: RealTime-Glo luminescence; max response: hits give low values; further: nearly all actives have a fitted effect of over 50% in size
Procedure, shortened: (§5)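 HEK293 + NanoLuc + prosubstrate, 600 cells/well; 5 h, 37 C/5% CO2; compound 23 nL in DMSO by pintool; 37 C; luminescence read at 0, 8, 16, 24, 32 and 40 h time points.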

[13] = A CellTox Green Cytotoxicity Assay to monitor cytotoxicity in HEK293 cells - 24 hour (AID 1224875); further: nearly all actives have a fitted effect of over 45% in size
Procedure, shortened: as §3

[14] = A CellTox Green Cytotoxicity Assay to monitor cytotoxicity in HepG2 cells - 16 hour (AID 1224876); further: nearly all actives have a fitted effect of over 45% in size
Procedure, shortened: (§6)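 Measurements at 0, 8, 16, 24, 32 and 40 h of treatment captured CellTox Green fluorescence in HepG2 cells that had been co-plated with reagent and preincubated 5 h at 37 C/5% CO2.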

[15] = qHTS RealTime-Glo MT Cell Viability Assay in HepG2 cells - 32 hour (AID 1224877); further: nearly all actives have a fitted effect of over 55% in size
Procedure, shortened: as §1

[16] = A CellTox Green Cytotoxicity Assay to monitor cytotoxicity in HepG2 cells - 24 hour (AID 1224878); further: nearly all actives have a fitted effect of over 45% in size
Procedure, shortened: as §6

[17] = A CellTox Green Cytotoxicity Assay to monitor cytotoxicity in HepG2 cells - 40 hour (AID 1224879); further: nearly all actives have a fitted effect of over 40% in size
Procedure, shortened: as §6

[18] = qHTS RealTime-Glo MT Cell Viability Assay in HEK293 cells - 0 hour (AID 1224880)
Procedure, shortened: as §5

[19] = A CellTox Green Cytotoxicity Assay to monitor cytotoxicity in HEK293 cells - 32 hour (AID 1224881); further: nearly all actives have a fitted effect of over 40% in size
Procedure, shortened: as §3

[20] = qHTS RealTime-Glo MT Cell Viability Assay in HepG2 cells - 40 hour (AID 1224870); further: nearly all actives have a fitted effect of over 50% in size
Procedure, shortened: as §4
On the % scale 0 is the no-effect control and ±100 the full control effect.

CCCCCCCC(=O)OCC
inactive: Potency [1] | outcome [2] | Potency [3] | Potency [4] | activity change, positive = activation [5] 0.783% | Potency [6] | Potency [7] | Potency [8] | Potency [9] | Potency [10] | Potency [11] | max response [12] -3.83% | Potency [13] | Potency [14] | Potency [15] | Potency [16] | Potency [17] | Potency [18] | Potency [19]

CCCC(=O)OCC(COC(=O)CCC)OC(=O)CCC
inactive: Potency [1] | outcome [2] | Potency [3] | Potency [4] | activity change, positive = activation [5] -2.08% | Potency [6] | Potency [7] | Potency [8] | Potency [20] | Potency [9] | Potency [10] | Potency [11] | Potency [13] | Potency [14] | Potency [15] | Potency [16] | Potency [18] | Potency [19]

Cc1cccc(N(C)C)c1
inactive: Potency [1] | outcome [2] | Potency [3] | Potency [4] | activity change, positive = activation [5] -0.051% | Potency [6] | Potency [7] | Potency [8] | Potency [20] | Potency [9] | Potency [10] | Potency [11] | max response [12] 7.91% | Potency [13] | Potency [14] | Potency [15] | Potency [16] | Potency [17] | Potency [19]

CCOC(OCC)C(=O)c1ccccc1
inactive: Potency [1] | outcome [2] | Potency [3] | Potency [4] | activity change, positive = activation [5] 1.64% | Potency [6] | Potency [7] | Potency [8] | Potency [9] | Potency [10] | Potency [11] | max response [12] 0.351% | Potency [13] | Potency [14] | Potency [15] | Potency [16] | Potency [17] | Potency [18] | Potency [19]

CC(COC(=O)c1ccccc1)OC(=O)c1ccccc1 (stereo unspecified)
inactive: Potency [1] | outcome [2] | Potency [3] | Potency [4] | activity change, positive = activation [5] 6.72% | Potency [6] | Potency [7] | Potency [8] | Potency [20] | Potency [9] | Potency [10] | Potency [11] | max response [12] -5.23% | Potency [13] | Potency [14] | Potency [15] | Potency [16] | Potency [18] | Potency [19]

CCN(CC)c1cccc(C)c1
inactive: Potency [1] | outcome [2] | Potency [3] | Potency [4] | activity change, positive = activation [5] 9.53% | Potency [6] | Potency [7] | Potency [8] | Potency [20] | Potency [9] | Potency [10] | Potency [11] | max response [12] -4.54% | Potency [14] | Potency [15] | Potency [16] | Potency [18] | Potency [19]

CCNc1nc(NC(C)CC)nc(OC)n1 (stereo unspecified)
inactive: Potency [1] | outcome [2] | Potency [3] | Potency [4] | activity change, positive = activation [5] 10.4% | Potency [6] | Potency [7] | Potency [8] | Potency [20] | Potency [9] | Potency [10] | Potency [11] | Potency [13] | Potency [14] | Potency [15] | Potency [16] | Potency [17] | Potency [18] | Potency [19]

COc1nccnc1CC(C)C
inactive: Potency [1] | outcome [2] | Potency [3] | Potency [4] | activity change, positive = activation [5] 0.914% | Potency [6] | Potency [7] | Potency [8] | Potency [20] | Potency [9] | Potency [10] | Potency [11] | max response [12] 10.2% | Potency [13] | Potency [14] | Potency [15] | Potency [16] | Potency [17] | Potency [18] | Potency [19]

C#CC(O)CCC (stereo unspecified)
inactive: Potency [1] | outcome [2] | Potency [3] | Potency [4] | activity change, positive = activation [5] 6.08% | Potency [6] | Potency [7] | Potency [8] | Potency [20] | Potency [9] | Potency [10] | Potency [11] | max response [12] 0.0439% | Potency [13] | Potency [14] | Potency [15] | Potency [16] | Potency [17] | Potency [18]

CC(C)(C)c1n[nH]c(=O)n(N)c1=O
inactive: Potency [1] | outcome [2] | Potency [3] | Potency [4] | activity change, positive = activation [5] -7.06% | Potency [6] | Potency [7] | Potency [8] | Potency [20] | Potency [9] | Potency [10] | max response [12] -0.732% | Potency [13] | Potency [14] | Potency [15] | Potency [16] | Potency [17] | Potency [18] | Potency [19]

C=C/C=C/C=C/CCCCC
inactive: activation (H2AX phosphorylation) [1] 0.418% [at 31.6 µM] | activation [2] 0.434% [at 15.8 µM] | activity change, negative = cytotoxicity [3] -1.43% [at 31.6 µM] | activity, negative = inhibition [4] 3.04% [at 19 µM] | activity change, positive = activation [5] 1.56% [at 19 µM] | activity change, negative = cytotoxicity [6] -0.964% [at 15.8 µM] | activity change, negative = cytotoxic [7] 0.818% [at 15.8 µM] | cytotoxicity [8] -0.619% [at 15.8 µM] | activity change, negative = cytotoxic [20] 24.6% [at 15.8 µM] | cytotoxicity increase [9] 10.9% [at 15.8 µM] | activity change, negative = cytotoxicity [10] 13.8% [at 15.8 µM] | max response [12] -0.0339% | activity change [13] 1.62% [at 15.8 µM, hits give high values] | cytotoxicity increase [14] -3.81% [at 15.8 µM] | activity change, negative = cytotoxic [15] 7.06% [at 15.8 µM] | cytotoxicity [16] -3.54% [at 15.8 µM] | cytotoxicity increase [17] -4.48% [at 15.8 µM] | activity change, negative = cytotoxicity [18] 0.841% [at 15.8 µM] | cytotoxicity increase [19] 13.2% [at 15.8 µM]

CCc1cccc(CC)c1NC(=O)C(=O)O
inactive: Potency [1] | outcome [2] | Potency [3] | Potency [4] | activity change, positive = activation [5] -1.7% | Potency [6] | Potency [7] | Potency [8] | Potency [20] | Potency [9] | Potency [10] | max response [12] 9.15% | Potency [13] | Potency [14] | Potency [15] | Potency [16] | Potency [17] | Potency [18] | Potency [19]

CCO[Si](C)(C)OCC
inactive: Potency [1] | outcome [2] | Potency [3] | Potency [4] | activity change, positive = activation [5] -0.643% | Potency [6] | Potency [7] | Potency [8] | Potency [20] | Potency [9] | Potency [10] | Potency [11] | max response [12] -0.247% | Potency [13] | Potency [14] | Potency [15] | Potency [16] | Potency [18] | Potency [19]
